From PubChem
This is a sample that favours compounds with a hit; in the whole collection about 19% have one here.
HT1080NT lethal: kills 2HG-producing HT-1080-NT fibrosarcoma cells. HT-1080-NT fibrosarcoma viability, CellTiter-Glo ATP luminescence, 48 h. Potency, µM (titrated, usually from 46.1 µM), most hits filed as cytotoxic. 360,000 tested, 1.6% active. AID 686970;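 also: NT is the 2HG producing partner of a matched IDH1 knockdown line; nearly all actives have a fitted effect of over 55% in size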
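750 cells/well, RPMI + 5% FBS; 2 h settle, compound pin-transfer, 48 h at 37 degrees C. CellTiter-Glo 10 min RT, luminescence. Normalized to DMSO and media-only wells.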
TDP1 cell noCPT: qHTS for Inhibitors of human tyrosyl-DNA phosphodiesterase 1 (TDP1): qHTS in cells in absence of CPT; DT40 Tdp1-/- hTDP1 cells, no CPT, ATP luminescence, 48 h; Potency, µM (doses to about 46.2 µM), usual class: inhibitors; 420,000 tested, 15% active; AID 686978, 2013; also: nearly all actives have a fitted effect of over 55% in size
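Chicken DT40 Tdp1-/- cells stably complemented with human TDP1 were seeded at 400 cells/well with DMSO in place of 20 nM camptothecin. After compound pinning, cells grew at least 48 hr at 37 °C; viability read by CellTiter-Glo luminescence.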
TDP1 cell CPT: growth inhibition of DT40 Tdp1-/-;hTDP1 cells with camptothecin (screen for TDP1 inhibitors) | chicken DT40 Tdp1-/-;hTDP1 cells + 20 nM CPT, ATP luminescence, 48 h | Potency, µM (top dose mostly 46.2 µM), hits mostly inhibitors | 420,000 tested, 12% active | AID 686979; also: nearly all actives have a fitted effect of over 55% in size
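Chicken DT40 Tdp1-/- cells stably complemented with human TDP1 were seeded at 400 cells/well in medium containing 20 nM camptothecin, exposed to pin-transferred compounds, and grown at 37 °C for at least 48 hr. Viability was read as ATP luminescence.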
IL1B secr inh: inhibitors of inflammasome signaling (IL-1 beta secretion); 360,000 tested, 4.7% active; AID 743279; THP-1 LPS/ATP IL-1B secretion, AlphaLISA, 16 h; stronger effect = lower value; activity change, % at 57.5 µM; in the data active = activity change below about -50%; inconclusive = mostly about -30% to -49%
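Secreted IL-1B measured by AlphaLISA bead assay after 16 h compound exposure of THP-1 cells; compounds (final up to 57.5 uM) added 1 h before LPS (250 ng/mL) and ATP (1.25 mM) stimulation; lower signal means less secretion.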
HT1080 IDH1KD tx: kills HT-1080 cells with IDH1 knockdown | 360,000 tested, 2% active | AID 686971 | Potency, µM (doses to about 46.1 µM), actives largely listed as cytotoxic | HT-1080 IDH1 knockdown viability, ATP luminescence, 48 h
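HT-1080-IDH1KD cells (IDH1 knocked down), 750/well in RPMI with 5% FBS, treated with compound 48 h at 37 degrees C. Viability by CellTiter-Glo luminescence, normalised to DMSO and no-cell wells; concentration-response curves classed.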
Large screens that a line does not name were inactive. Unless noted, calls follow the shape of the dose curve; as a rule, active = well fitted curve in the direction sought with a large enough effect; inconclusive = small, poorly fitted or top-dose-only effect, or another doubt; inactive = no such curve, though single readings can be large; an effect the other way counts as inactive or inconclusive.

O=C(Nc1ccc(F)c(Cl)c1)c1cc(-c2ccco2)on1	TDP1 cell noCPT inconclusive
C/C(=N\NC(=S)NC1CCCCC1)c1ccc(O)cc1	TDP1 cell noCPT 16µM, TDP1 cell CPT inconclusive, IL1B secr inh inconclusive
Cc1cc(-c2cccs2)c2c(n1)sc1c(=O)[nH]c(=O)[nH]c12	TDP1 cell noCPT inconclusive, TDP1 cell CPT 16µM
COc1ccccc1N1CCN(CC(C)N(C(=O)C2CCCCC2)c2ccccn2)CC1 (configuration not stated)	TDP1 cell noCPT inconclusive
CCc1ccc(CNC(=O)CCCn2ccc3cc(S(=O)(=O)N4CCCC4)ccc32)cc1	TDP1 cell noCPT 4.11µM, TDP1 cell CPT 4.61µM (no result: HT1080NT lethal, IL1B secr inh, HT1080 IDH1KD tx)
O=C(NCC1Cc2cccc(-c3cnccn3)c2O1)c1ccc(F)c(Cl)c1 (configuration not stated)	none (no result: HT1080NT lethal, IL1B secr inh, HT1080 IDH1KD tx)
Fc1cccc(-c2nnn3c2nc(Cl)c2ccccc23)c1	TDP1 cell noCPT 2.6µM, TDP1 cell CPT 2.6µM, HT1080 IDH1KD tx inconclusive
CC(NC(=O)c1ccc(S(=O)(=O)C(F)F)cc1)c1ccccc1 (configuration not stated)	TDP1 cell noCPT inconclusive, TDP1 cell CPT inconclusive
CCC(C)NC(=O)CSc1nc2n[nH]c(C)c2c(=N)n1-c1ccc(C)c(Cl)c1 (configuration not stated)	TDP1 cell noCPT 1.6µM, TDP1 cell CPT 3.3µM (no result: HT1080NT lethal, IL1B secr inh, HT1080 IDH1KD tx)
COc1ccc(N2CCN(Cc3nc4c(c(=O)n(C)c(=O)n4C)n3Cc3ccccc3C)CC2)cc1	TDP1 cell noCPT 16µM, TDP1 cell CPT 18µM
COc1cc(=O)n2c(c1C(=O)N(C)Cc1nonc1C)CCN(CC1CC=CCC1)CC2 (configuration not stated)	none (no result: HT1080NT lethal, IL1B secr inh, HT1080 IDH1KD tx)
Cc1ccccc1N1CCN(C(=O)c2ccc(Oc3ccc(C(F)(F)F)cn3)cc2)CC1	TDP1 cell noCPT 13µM, TDP1 cell CPT 8.9µM, IL1B secr inh -73
COc1cccc(NC(=O)C(C)n2c(=O)cc(C(F)(F)F)c3c(C)nn(C)c32)c1 (configuration not stated)	TDP1 cell noCPT 18µM, TDP1 cell CPT 16µM (no result: HT1080NT lethal, IL1B secr inh, HT1080 IDH1KD tx)
O=C1/C(=C\c2ccc(O)c(O)c2)C(c2ccccc2)=NN1c1ccccc1	TDP1 cell noCPT 21µM, TDP1 cell CPT inconclusive
COc1cccc(Cc2nc3cccnc3n2C2CCN(Cc3ccc(C)s3)CC2)c1	none (no result: HT1080NT lethal, IL1B secr inh, HT1080 IDH1KD tx)
CC(Oc1ccc2ccc(=O)oc2c1)C(=O)NC1CCN(Cc2ccccc2)CC1 (configuration not stated)	none
NS(=O)(=O)c1ccc(CCNC(=O)c2ccccc2OCc2ccc(F)cc2)cc1	TDP1 cell noCPT inconclusive
Cc1ccc(NC2=Nc3ccccc3N3C2=Nc2c(c(C)nn2-c2ccccc2)C3c2ccc(O)c(O)c2)cc1 (configuration not stated)	HT1080NT lethal 23.1µM, TDP1 cell noCPT inconclusive, TDP1 cell CPT inconclusive, HT1080 IDH1KD tx inconclusive
CCOC(=O)CN1C(=O)C(O)(CC(=O)c2ccco2)c2ccccc21 (configuration not stated)	TDP1 cell noCPT inconclusive, TDP1 cell CPT inconclusive
CC(=O)c1cccc(-c2ccnc3c2CC(C(=O)NCc2ccc(F)c(F)c2)O3)c1 (configuration not stated)	HT1080NT lethal inconclusive, TDP1 cell noCPT 4.11µM, TDP1 cell CPT 4.11µM, HT1080 IDH1KD tx inconclusive
CCc1ccccc1NC(=O)CCc1nc(-c2cccs2)no1	none
COc1cccc(-c2cccc(NC(=O)C3CCN(Cc4cnn(C)c4)CC3)c2)c1	none
NC(=O)/C=C/C(=O)Nc1ccc(Cl)cc1	TDP1 cell noCPT 8.2µM, TDP1 cell CPT 3.3µM, IL1B secr inh -78, HT1080 IDH1KD tx inconclusive
O=C(c1ccc(Cl)cc1)C1CCN(C(=O)c2ccccc2)CC1	TDP1 cell noCPT 15µM, TDP1 cell CPT inconclusive, IL1B secr inh inconclusive
Cc1cc(C(=O)NCC2CCC3(CCN(Cc4ccc5ccccc5c4)CC3)O2)n(C)n1 (configuration not stated)	TDP1 cell noCPT 16.4µM, TDP1 cell CPT 20.6µM (no result: HT1080NT lethal, IL1B secr inh, HT1080 IDH1KD tx)
Cc1nc2cnc(N3CCNCC3)nc2n(-c2ccccc2)c1=O	none (no result: HT1080NT lethal, IL1B secr inh, HT1080 IDH1KD tx)
CC(C)C(C(=O)NCc1ccccc1)N1CCN(C(=O)C2CCCO2)CC1 (configuration not stated)	none
Cn1c(=O)c2c(nc(SCC(=O)N3CCCCCC3)n2C)n(C)c1=O	none
CCOC(=O)N1CCN(C(=O)c2cc(-c3ccncc3)nc3ccccc23)CC1	HT1080NT lethal inconclusive, TDP1 cell noCPT 5.8µM, TDP1 cell CPT 5.8µM, HT1080 IDH1KD tx inconclusive
